This is an account of results in article PMC5700166.

Experiment in all cases: protein-binding microarray (PBM); PBM: ~300 nM protein, 6 mM HEPES pH 7.8, 80 mM KCl, 0.5 mM EDTA, 0.5 mM EGTA, 6% glycerol, 35 ng/ul poly-dIdC, 1% milk, 1 h, room temperature; Ap Aiptasia and Nv Nematostella (sea anemones) / Co Capsaspora / Aq Amphimedon (sponge) / Dm Drosophila / Hu human; RHD is the Rel homology domain; high values mean tight binding
What all share (conditions): dsDNA, one strand shown

Experiment [1] addresses T1, GST-Ap-NF-kB RHD (Exaiptasia pallida (Aiptasia), UniProt A0A913YAJ5 2-422).
T1 sequence: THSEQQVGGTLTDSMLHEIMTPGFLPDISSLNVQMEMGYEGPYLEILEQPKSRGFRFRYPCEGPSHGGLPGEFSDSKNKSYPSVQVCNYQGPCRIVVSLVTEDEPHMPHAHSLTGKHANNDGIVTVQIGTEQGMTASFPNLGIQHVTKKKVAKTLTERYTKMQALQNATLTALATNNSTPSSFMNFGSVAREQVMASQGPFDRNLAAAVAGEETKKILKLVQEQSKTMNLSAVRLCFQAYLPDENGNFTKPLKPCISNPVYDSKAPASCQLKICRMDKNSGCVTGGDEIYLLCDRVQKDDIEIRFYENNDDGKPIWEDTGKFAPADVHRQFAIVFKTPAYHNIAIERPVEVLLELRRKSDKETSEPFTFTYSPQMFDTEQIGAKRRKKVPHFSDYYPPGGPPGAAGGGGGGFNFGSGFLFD

Experiment [2] addresses T2, GST-Nv-NF-kB (Cys allele) (Nematostella vectensis, UniProt E5G601 2-411).
T2 sequence: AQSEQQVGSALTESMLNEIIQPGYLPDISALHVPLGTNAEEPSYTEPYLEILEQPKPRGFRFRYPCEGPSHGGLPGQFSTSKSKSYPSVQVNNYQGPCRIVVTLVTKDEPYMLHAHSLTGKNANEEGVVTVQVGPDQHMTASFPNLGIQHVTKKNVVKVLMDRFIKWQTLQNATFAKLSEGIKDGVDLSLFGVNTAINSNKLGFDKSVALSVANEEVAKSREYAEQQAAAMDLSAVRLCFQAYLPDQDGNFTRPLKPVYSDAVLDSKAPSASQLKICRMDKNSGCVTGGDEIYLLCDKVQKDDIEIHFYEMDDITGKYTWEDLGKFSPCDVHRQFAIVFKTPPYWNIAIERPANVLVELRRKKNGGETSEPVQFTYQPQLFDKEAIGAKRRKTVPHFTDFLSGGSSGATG

The target of experiment [3] is T3, GST-Co-NF-kB (Capsaspora owczarzaki, UniProt F1ARL5 200-546).
T3 sequence: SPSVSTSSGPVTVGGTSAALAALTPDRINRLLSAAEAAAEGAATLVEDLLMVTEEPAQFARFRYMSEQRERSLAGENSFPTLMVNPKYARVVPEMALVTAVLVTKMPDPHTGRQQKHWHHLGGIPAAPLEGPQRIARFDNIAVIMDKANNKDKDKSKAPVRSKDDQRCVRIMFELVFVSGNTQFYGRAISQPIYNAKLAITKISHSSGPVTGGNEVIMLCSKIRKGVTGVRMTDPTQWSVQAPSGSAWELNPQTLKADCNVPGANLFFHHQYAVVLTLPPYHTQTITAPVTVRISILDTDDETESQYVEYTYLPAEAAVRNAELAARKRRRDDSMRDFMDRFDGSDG

The target of experiment [4] is T4, GST-Dm-Relish (Drosophila melanogaster, UniProt Q94527 99-473).
T4 sequence: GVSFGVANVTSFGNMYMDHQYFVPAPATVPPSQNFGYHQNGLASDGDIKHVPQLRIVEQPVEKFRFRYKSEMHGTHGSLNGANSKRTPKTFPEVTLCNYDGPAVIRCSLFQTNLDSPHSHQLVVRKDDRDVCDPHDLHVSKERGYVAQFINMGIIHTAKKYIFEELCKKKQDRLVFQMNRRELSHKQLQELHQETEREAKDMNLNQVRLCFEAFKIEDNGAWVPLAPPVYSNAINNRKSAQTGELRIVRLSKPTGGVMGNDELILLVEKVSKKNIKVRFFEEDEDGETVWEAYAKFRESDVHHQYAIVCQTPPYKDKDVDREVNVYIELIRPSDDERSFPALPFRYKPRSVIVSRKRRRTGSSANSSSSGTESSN

Experiment [5] deals with T5, GST-Aq-NF-kB (Amphimedon queenslandica, UniProt A9Y5G7 2-389).
T5 sequence: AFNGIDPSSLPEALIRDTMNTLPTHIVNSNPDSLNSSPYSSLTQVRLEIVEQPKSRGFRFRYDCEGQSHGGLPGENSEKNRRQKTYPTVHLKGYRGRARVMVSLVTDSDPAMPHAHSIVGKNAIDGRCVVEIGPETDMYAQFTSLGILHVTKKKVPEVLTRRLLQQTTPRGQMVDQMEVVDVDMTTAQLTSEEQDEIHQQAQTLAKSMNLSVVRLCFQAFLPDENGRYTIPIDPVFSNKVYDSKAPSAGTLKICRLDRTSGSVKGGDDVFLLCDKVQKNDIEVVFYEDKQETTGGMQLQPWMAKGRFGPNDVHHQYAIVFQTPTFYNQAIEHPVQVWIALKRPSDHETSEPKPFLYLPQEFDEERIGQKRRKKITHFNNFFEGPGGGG

In the case of “CCGATTAACATCAGAACATTCCCTGATGTTAATCGGGTCTTGATTCGCTTGACGCTGCTG”, the binding signal in experiment [1] is 2.94 z-score; in experiment [2] it was 4.14 z-score; in experiment [3], 2.6 z-score; in experiment [4] it was 1.97 z-score; in experiment [5] it was 5 z-score.
For “CCGATTAACATCAGGGAAACCACTGATGTTAATCGGGTCTTGATTCGCTTGACGCTGCTG” the same measures were 3.4 z-score, 4.47 z-score, 3.12 z-score, 8.4 z-score and 6.48 z-score.
Consider “CCGATTAACATCAGGGATTTTGATGATGTTAATCGGGTCTTGATTCGCTTGACGCTGCTG”, for which the binding signal in experiment [1] was found to be 3.17 z-score; in experiment [2], 2.95 z-score; in experiment [4], 4.91 z-score; in experiment [5] it was 2.87 z-score.
As for “CCGATTAACATCAGAGAAACCCCTGATGTTAATCGGGTCTTGATTCGCTTGACGCTGCTG”, the binding signal worked out at 5.16 z-score in experiment [1], 4.86 z-score in experiment [2], 5.69 z-score in experiment [4] and 5.18 z-score in experiment [5].
For the sequence “CCGATTAACATCAAGCATCCCCCTGATGTTAATCGGGTCTTGATTCGCTTGACGCTGCTG”, the binding signal in experiment [1] stood at 4.92 z-score; in experiment [2] it was 5.03 z-score; in experiment [3] it was 4.28 z-score; in experiment [4], 3.89 z-score; in experiment [5], 4.87 z-score.
Regarding “CCGATTAACATCAGAAAAAACCCTGATGTTAATCGGGTCTTGATTCGCTTGACGCTGCTG”, the binding signal in experiment [1] was 3.95 z-score; in experiment [2] it was 4.93 z-score; in experiment [4], 6.15 z-score; in experiment [5], 6.47 z-score.
For “CCGATTAACATCAAAAATTTACCTGATGTTAATCGGGTCTTGATTCGCTTGACGCTGCTG” the same measures were 1.32 z-score, 3.04 z-score, 4.45 z-score and 2.7 z-score.
For “CCGATTAACATCAAGGACTTCCCTGATGTTAATCGGGTCTTGATTCGCTTGACGCTGCTG” the same measures were 2.9 z-score, 3.39 z-score, 6.91 z-score and 5 z-score.
On to “CCGATTAACATCAGGAGAATCCCTGATGTTAATCGGGTCTTGATTCGCTTGACGCTGCTG”, for which the binding signal stood at 2.6 z-score in experiment [1], 3.24 z-score in experiment [2], 4.39 z-score in experiment [4] and 5.52 z-score in experiment [5].
As for “CCGATTAACATCAATGGGATTCCTGATGTTAATCGGGTCTTGATTCGCTTGACGCTGCTG”, the binding signal in experiment [1] amounted to 1.54 z-score; in experiment [2], 1.13 z-score; in experiment [4], 7.4 z-score; in experiment [5], 1.65 z-score.
In the case of “CCGATTAACATCAGGAAAACCCATGATGTTAATCGGGTCTTGATTCGCTTGACGCTGCTG”, the binding signal was determined as 2.63 z-score in experiment [1], 2.25 z-score in experiment [2], 4.78 z-score in experiment [4] and 4.02 z-score in experiment [5].
Take “CCGATTAACATCAGGTATTTTTATGATGTTAATCGGGTCTTGATTCGCTTGACGCTGCTG”: the binding signal in experiment [1] turned out to be 1.27 z-score; in experiment [2], 2.01 z-score; in experiment [4] it was 3.8 z-score; in experiment [5] it was 2.77 z-score.
For “CCGATTAACATCAGGGGATGACCTGATGTTAATCGGGTCTTGATTCGCTTGACGCTGCTG”, the binding signal came out at 3.72 z-score in experiment [1]; 4.14 z-score in experiment [2]; 1.93 z-score in experiment [3]; 6.67 z-score in experiment [4]; 6.55 z-score in experiment [5].
On the same counts, the results for “CCGATTAACATCATGGGTGGGAATGATGTTAATCGGGTCTTGATTCGCTTGACGCTGCTG” are 1.4 z-score, 1.79 z-score, 2.62 z-score, 1.66 z-score and 2.5 z-score.
Regarding “CCGATTAACATCACGGAAAGCCCTGATGTTAATCGGGTCTTGATTCGCTTGACGCTGCTG”, the binding signal in experiment [1] came out at 1.02 z-score; in experiment [2], 1 z-score; in experiment [4], 2.9 z-score; in experiment [5], 4.35 z-score.
